According to PubChem BioAssay AID504332 (National Center for Advancing Translational Sciences (NCATS), 2011):
About 31,000 (8.9%) of roughly 350,000 compounds were called active. Entries that show only a call come without a potency. Not shown: some 15% with an inconclusive outcome. The call rests on the fitted dose curve; in most records, active means well fitted inhibition curve with a large enough effect; inconclusive means small, poorly fitted or top-dose-only effect; inactive means no such curve, though single readings can be large or run the other way. The full list was thinned out, with actives kept by preference.

target: Histone-lysine N-methyltransferase EHMT2 (Homo sapiens) (UniProt Q96KQ7); test: qHTS Assay for Inhibitors of Histone Lysine Methyltransferase G9a; conditions: G9a H3K9 monomethylation, AlphaScreen, 2 h; series mostly up to 59 µM; further: nearly all actives have a fitted effect of over 75% in size
Sequence (Q96KQ7 913-1193 limits assumed): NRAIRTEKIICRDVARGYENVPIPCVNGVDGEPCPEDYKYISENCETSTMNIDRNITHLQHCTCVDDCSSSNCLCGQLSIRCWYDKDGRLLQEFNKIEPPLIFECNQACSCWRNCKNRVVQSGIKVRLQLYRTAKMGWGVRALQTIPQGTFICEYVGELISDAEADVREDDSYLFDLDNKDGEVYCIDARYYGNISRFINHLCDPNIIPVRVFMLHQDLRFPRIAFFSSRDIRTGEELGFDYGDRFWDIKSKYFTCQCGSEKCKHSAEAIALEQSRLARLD
Method in brief: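 Readings reflect AlphaScreen signal from monomethyl-H3K9 antibody detection. HMT at 20 nM; substrate b-H3K9 500 nM; cofactor SAM 20 uM; 2 h RT reaction; compounds tested as titrations in qHTS with 15 min preincubation.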
Potency means the concentration at half of the fitted maximal effect.

Compound | Potency | activity, negative = inhibition
CCCn1c(N)c(C(=O)CSc2nnc3n2CCCCC3)c(=O)[nH]c1=O | inactive | –
COCCNc1cc(-c2ccccc2)nc2cc(-c3cccc(F)c3)nn12 | – | 120% [at 102 µM] (inactive)
COc1ccccc1-c1sc2ccccc2c1-c1ccc(C(C)=O)cc1 | inactive | –
COc1ccc(C)cc1NC(=O)C(=O)NCCc1sc(-c2cccc(C)c2)nc1C | inactive | –
C[N+](C)(C)CCNC(=O)c1cc[n+](Cc2ccccc2)c(/C=N/O)c1 | 10 µM (active) | –
CCOc1ccc(N(C(=O)c2snc(C(N)=O)c2N)C(C(=O)NCC2CCCO2)c2c[nH]c3ccccc23)cc1 (stereo not given) | 39.8 µM (active) | –
COc1ccc(N2CCN(Cc3nc4c(c(=O)[nH]c(=O)n4C)n3Cc3ccc(Cl)cc3)CC2)cc1 | inactive | –
Cn1c(SCC(=O)N2CCCC2)nnc1-c1ccc2c(c1)OCO2 | inactive | –
CCc1cc2c(-c3ccccc3)cc(=O)oc2c2c1OCN(Cc1ccc(C)cc1)C2 | inactive | –
CCc1ccccc1NS(=O)(=O)c1ccc2nc(-c3ccccc3)[nH]c2c1 | inactive | –
Cc1ccn(CCC(=O)N2c3ccccc3CC2C)n1 (stereo not given) | – | 7.81% [at 102 µM] (inactive)
Cc1oc2c(c1C(=O)Nc1ccc(F)c(F)c1)C1=NCCN1C=N2 | inactive | –
Cc1cccc(N2CCN(C(=O)COCc3cc(-c4ccc5c(c4)OCO5)on3)CC2)c1C | inactive | –
COc1ccccc1-c1nc(SC)n[nH]1 | inactive | –
O=C(NCc1ccc(F)cc1)c1ccc2nc(N3CCCCC3)sc2c1 | inactive | –
CC(=O)c1c(C)n(S(=O)(=O)c2ccc(Cl)cc2)c2ccc(NS(=O)(=O)c3ccc(Cl)cc3)cc12 | inactive | –
CC(C)(C)c1ccc(S(=O)(=O)N2CCN(C(=O)c3cc(-c4ccc(Br)cc4)n[nH]3)CC2)cc1 | inactive | –
Cc1ccccc1Nc1nn2c(=O)c3ccc(C(=O)NCCc4ccc(Cl)cc4)cc3nc2s1 | inactive | –
Cn1cc(Cl)c(C(=O)NNC(=S)Nc2cccc(Cl)c2)n1 | 15.8 µM (active) | –
Cc1ccccc1CSCCNC(=O)C1CCN(S(=O)(=O)Cc2ccccc2)CC1 | inactive | –
Cc1ccc(CNC(=O)CSc2c(C)cnc3c2c(=O)n(C)c(=O)n3C)cc1 | inactive | –
Cc1cccc(OCCC(=O)Nc2cc(S(=O)(=O)N3CCCCC3)ccc2N2CCOCC2)c1 | inactive | –
C=CCOc1ccc(/C=C/C(=O)OC(C)C(=O)Nc2ccc(NC(C)=O)cc2)cc1 (stereo not given) | inactive | –
O=C(NCCS(=O)(=O)N1CCN(c2ccc(F)cc2)CC1)c1ccccc1Br | inactive | –

Compound | Potency | activity, negative = inhibition
O=C(CN1C(=O)S/C(=C\c2ccccc2Cl)C1=O)NC1C=CS(=O)(=O)C1 (stereo not given) | – | 25.3% [at 102 µM] (inactive)
Nc1ccc(S(=O)(=O)NC(=O)c2ccccc2)cc1 | inactive | –
Cn1c(=O)c([N+](=O)[O-])c(Oc2ccccc2)c2ccccc21 | 39.8 µM (active) | –
Cc1ccc2[nH]c(C)c(CCNC(=O)NC3CCCCC3)c2c1 | inactive | –
Cc1ccc(-n2ncc(C(=O)N(C)Cc3ccccc3)c2-n2cccc2)cc1 | inactive | –
CCC(=O)c1ccc(OCC(=O)OCC(=O)NC2CCCCCC2)cc1 | inactive | –
CC(C)(C)c1ccc(SCCc2ccncc2)cc1 | – | 60.8% [at 102 µM] (inactive)
COc1cccc(NC(=S)NCCCN2CCOCC2)c1 | inactive | –
CCOC(=O)CC1(NC(=O)c2cc(COc3cncc(Cl)c3)on2)CCCCC1 | inactive | –
Cc1nnc(SCC(=O)NC2CCCC2)s1 | inactive | –
Cc1ccc(-c2nc(CS(=O)CC(=O)NC3CCCC3)c(C)o2)cc1 (stereo not given) | 70.8 µM (active) | –
COc1ccc(CN(C)C(=O)c2cc(-c3ccc(C)cc3C)nc3ccccc23)c(OC)c1OC | inactive | –
CCN(CC)S(=O)(=O)c1cc([N+](=O)[O-])ccc1N=Nc1c(O)n(C)c2ccccc12 | inactive | –
S=c1[nH]nc(NCCc2ccccc2)s1 | 0.316 µM (active) | –
Cc1ccc(S(=O)(=O)c2cn(Cc3ccccc3)c3cc(N4CCCC4)c(F)cc3c2=O)c(C)c1 | inactive | –
Cc1ccc(CN2CCC(CNC(=O)c3cnn(-c4ccccc4Cl)c3C3CCN(C(=O)OC(C)(C)C)CC3)CC2)cc1 | inactive | –
Cc1ccsc1CN(C(=O)c1oc2ccc(Br)cc2c1C)C1CCS(=O)(=O)C1 (stereo not given) | inactive | –
COc1cccc(CNC(=O)COC(=O)CN2C(=O)NC3(CCCCC3C)C2=O)c1 (stereo not given) | – | 7.7% [at 12.7 µM] (inactive)
CCOC(=O)c1ccccc1NC(=O)c1sc2nc(-c3ccc(F)cc3)cn2c1C | inactive | –
CCc1ccc(S(=O)(=O)Nc2cc3c(cc2N2CCCCC2)n(C)c(=O)c(=O)n3C)cc1 | 44.7 µM (active) | –
COc1cccc(CNC(=O)c2ccc3c(c2)N(Cc2ccc(C(F)(F)F)cc2)C(=O)c2ccccc2S3)c1OC | inactive | –
Cc1nc(CN(C)C(=O)CC2C(=O)NCCN2Cc2ccc(F)cc2)cs1 (stereo not given) | 44.7 µM (active) | –
CCOc1ccccc1C(=O)NCc1ccco1 | 44.7 µM (active) | –
N#CC1=C(N)Oc2c(sc3ccccc23)C1c1ccco1 (stereo not given) | 39.8 µM (active) | –

Compound | Potency | activity, negative = inhibition
CCn1cc2nc(SCc3cccc(F)c3)n(CCc3ccccc3)c(=O)c2n1 | inactive | –
Cc1cccc(CCNC(=O)c2ccc3c(c2)nc2n3CCC(C)C2)c1 (stereo not given) | inactive | –
O=C1CC(c2cccc(F)c2)C2=C(CCCC2=O)N1 (stereo not given) | inactive | –
O=C(NCc1ccc(F)cc1)c1ccc(Cn2c(SCc3ccc(F)cc3)nc3cccnc32)cc1 | inactive | –
COc1cccc(C(=O)NNC(=O)c2cccc(F)c2)c1 | inactive | –
CN(C)c1ccc(-c2nnc(-c3cccnc3)o2)cc1 | – | -31.1% [at 102 µM] (inactive)
Brc1ccccc1/C=N/Nc1nc2ccccc2o1 | inactive | –
COC(=O)c1cccc(NC(=O)CN2CCC(NC(=O)c3cc(OC)c(OC)c(OC)c3)CC2)c1 | – | -30% [at 102 µM] (inactive)
O=C(CCNC(=O)c1ccc(Cl)cc1)NC1CCCc2ccccc21 (stereo not given) | – | 15.5% [at 2.33 µM] (inactive)
O=C1c2ccccc2C(=O)N1CCC(O)C[N+](=O)[O-] (stereo not given) | 31.6 µM (active) | –
O=S(=O)(c1ccc(NC(=S)NN=C(C2CC2)C2CC2)cc1)N1CCOCC1 | 1.78 µM (active) | –
CCC(C)NC(=O)Cn1c(=O)n(-c2ccc(Cl)cc2)c(=O)c2c3c(sc21)CCCC3 (stereo not given) | inactive | –
c1ccc(-c2cc(-c3ccccc3)[nH]n2)cc1 | inactive | –
Cc1ccc(Cn2c(CCCNC(=O)C3CCCCC3)nc3ccccc32)cc1 | inactive | –
COc1ccc(OCc2nnc3n2N=C(c2ccccc2)C(CC(=O)O)S3)cc1 (stereo not given) | 1.58 µM (active) | –
COC(=O)c1ccc(COC(=O)C2CCN(S(=O)(=O)c3c(Cl)cccc3Cl)CC2)o1 | 35.5 µM (active) | –
O=C(CSc1nc2ccccc2c(=O)n1CCCO)NC1CC1 | – | -11.2% [at 2.33 µM] (inactive)
CC(=O)c1c(C)oc2ccc(NS(=O)(=O)c3ccc(C(=O)O)cc3)cc12 | inactive | –
COc1ccc(CNC(=O)c2cc3cccc(OC)c3oc2=O)cc1 | inactive | –
COC(=O)c1cccc(C(=O)N2CCC(CCC(=O)NCc3ccc(F)cc3)CC2)c1 | inactive | –
Nc1c(C(=O)O)cnn1-c1ccccc1 | inactive | –
COC(=O)c1cc(NC(=O)CCc2c(C)nc3c4c(C)cc(C)nc4nn3c2C)cc(C(=O)OC)c1 | inactive | –
CCCCOC(=O)CSc1ncnc2sc3c(c12)CCC(C)C3 (stereo not given) | inactive | –
O=C(O)c1ccccc1NC(=S)NC(NC(=O)c1ccccc1[N+](=O)[O-])C(Cl)(Cl)Cl (stereo not given) | 12.6 µM (active) | –

Compound | Potency | activity, negative = inhibition
CCCNC(=O)C1CCN(c2nc3ccc(C)cc3[nH]2)CC1 | inactive | –
O=C(O)C1CCCN1S(=O)(=O)c1ccc2c(c1)CCC2 (stereo not given) | 56.2 µM (active) | –
Oc1ccccc1-c1nc(/C=C/c2ccc(F)cc2)no1 | inactive | –
O=C(CCc1ccccc1)NCCc1cccs1 | inactive | –
O=C(c1ccccc1)c1cc(-c2ccccn2)c(N2CCOCC2)s1 | inactive | –
CCc1cccc(NC(=O)Cn2nc(CC)n3c(cc4cc(C)ccc43)c2=O)c1 | inactive | –
Cc1oc(-c2ccccc2F)nc1CN1CCC(C(=O)NCCc2ccc(Cl)cc2)CC1 | inactive | –
CC(C)CC(=O)NC(=S)NNC(=O)c1cccc([N+](=O)[O-])c1 | 22.4 µM (active) | –
CCC1(C)CC(=O)c2c(ccc3oc(C(=O)Nc4ccc(C(C)=O)cc4)c(C)c23)O1 (stereo not given) | inactive | –
O=C(NC1CC(=O)N(c2ccc(Cl)cc2)C1)C1CCCC1 (stereo not given) | inactive | –
Cc1cccc(OCC(=O)Nc2ccc(NC(=O)c3ccco3)c(C)c2)c1 | – | 0.639% [at 12.7 µM] (inactive)
CCN(CC(=O)Nc1ccc(Cl)c(S(=O)(=O)N(C)C)c1)Cc1nc2ccccc2c(=O)[nH]1 | 39.8 µM (active) | –
O=C(NCCS(=O)(=O)NCc1ccc(F)cc1)c1ccccc1 | – | -4.54% [at 102 µM] (inactive)
CS(=O)(=O)N1CCN=C1SCc1ccc(F)cc1 | – | 53.4% [at 102 µM] (inactive)
COc1ccc(-n2ncc3c2CC(C)(C)CC3NC(=O)CCc2c(C)nn(C)c2C)cc1 (stereo not given) | – | 22.3% [at 102 µM] (inactive)
O=C(Nc1cc(S(=O)(=O)N2CCOCC2)ccc1OCC(F)(F)F)c1ccc(N2CCCC2=O)cc1 | inactive | –
CS(=O)(=O)Nc1ccc(C2=NN(S(C)(=O)=O)C(c3cccs3)C2)cc1 (stereo not given) | – | -27.8% [at 102 µM] (inactive)
N/C(=N\OC(=O)c1ccc2c(c1)OCO2)c1ccc(Br)cc1 | inactive | –
C/C=C/c1ccc(OCCCCN2CCC(C)CC2)c(OC)c1 | inactive | –
Cc1cccn2c(=O)nc(SCC(=O)NCc3ccccc3Cl)nc12 | inactive | –
Cc1ccc(-c2cc(C(F)(F)F)c(C#N)c(SCC(=O)Nc3ccccc3)n2)cc1 | inactive | –
CCCn1c2ccccc2c2cnn(CC(=O)NCCCOC(C)C)c(=O)c21 | inactive | –
CCn1c(C(=O)Nc2cc(Cl)ccc2C)cc2sc(Cl)cc21 | inactive | –
